The record followed here is PubChem BioAssay (NCATS).

The list shows a part of the results. Records with an inconclusive call do not appear. Active and inactive are the calls of the source. Calls come from the whole dose curve.
% is set by controls: 0 for no effect and ±100 for the full control effect; potency is the fitted concentration of half-maximal effect.

This test deals with Furin (Homo sapiens) (UniProt P09958). Description: Selectivity profile for inhibitors of NSP2Pro chikungunya virus (CHIKV): Human furin counterscreen (AID 1964102). The following applies: Recombinant human furin enzymatic counterscreen, fluorogenic substrate; series mostly up to 50.6 µM; activity change, negative = inhibition: at the top concentration. The text has this: PI: Natalia J. Martinez Ph.D.
Sequence of Furin (Homo sapiens) (P09958 whole entry, looked up): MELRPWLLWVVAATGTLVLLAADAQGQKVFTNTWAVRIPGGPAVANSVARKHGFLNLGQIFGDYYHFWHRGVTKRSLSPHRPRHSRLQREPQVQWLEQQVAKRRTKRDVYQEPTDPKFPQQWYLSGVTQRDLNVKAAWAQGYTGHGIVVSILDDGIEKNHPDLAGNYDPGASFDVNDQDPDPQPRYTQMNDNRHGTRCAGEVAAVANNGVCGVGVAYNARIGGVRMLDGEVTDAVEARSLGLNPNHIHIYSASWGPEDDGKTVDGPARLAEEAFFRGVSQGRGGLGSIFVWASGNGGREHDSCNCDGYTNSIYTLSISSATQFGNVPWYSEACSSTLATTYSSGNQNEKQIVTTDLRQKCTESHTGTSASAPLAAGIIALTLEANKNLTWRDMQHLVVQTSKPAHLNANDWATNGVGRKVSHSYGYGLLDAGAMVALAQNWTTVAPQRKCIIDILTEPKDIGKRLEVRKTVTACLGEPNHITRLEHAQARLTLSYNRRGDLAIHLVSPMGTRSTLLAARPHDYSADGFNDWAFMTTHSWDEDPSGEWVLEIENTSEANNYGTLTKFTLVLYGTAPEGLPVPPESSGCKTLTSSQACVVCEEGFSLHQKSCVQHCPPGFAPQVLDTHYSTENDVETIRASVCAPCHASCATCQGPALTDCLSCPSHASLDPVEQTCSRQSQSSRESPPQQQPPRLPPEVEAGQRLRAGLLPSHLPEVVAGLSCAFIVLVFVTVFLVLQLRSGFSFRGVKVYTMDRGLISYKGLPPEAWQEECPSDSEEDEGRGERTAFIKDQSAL
National Center for Advancing Translational Sciences (NCATS),
National Institute of Health (NIH), Rockville, Maryland
Chikungunya virus (CHIKV) is a mosquito-borne RNA virus that has emerged as one of the most important global arboviral threats in the last decade. Although the first CHIKV vaccine has recently been FDA approved for use in healthy adults at increased risk, to date, there are no available antiviral drugs for CHIKV infection. CHIKV nsP2 protease plays a crucial role in the processing of the viral polypeptide precursor to release enzymes required for viral replication, thus making it a promising drug target for antiviral discovery. Here, we established a high-throughput pipeline to identify small molecule inhibitors of nsP2 proteolytic activity. The pipeline is composed of a suite of 1,536-well in vitro assays to support quantitative high-throughput (qHTS) screening campaigns. Specifically, we developed a fluorescence resonance energy transfer (FRET)-based assay using a fluorogenic peptide substrate encompassing an endogenous cleavage site and purified recombinant protease domain (nsP2pro). Using this assay, we interrogated ~37,000 small molecules, including those in drug repurposing libraries as well as chemically diverse and medicinal chemistry-friendly compounds. Hits were selected for follow-up validation against full-length nsP2 and an additional peptide. FRET-based 1,536-well assays for papain, hepatitis C virus NS3-4A, and human furin proteases were implemented to characterize compound selectivity. […] Novel compounds were identified to be potential nsP2 inhibitors and molecular docking analyses were performed to explain the binding mode of selected hits. In vitro antiviral activity was evaluated for a subset of compounds using a high-throughput CHIKV infection assay. To our knowledge, the pipeline presented here is unprecedented for CHIKV antiviral discovery research.
PROTOCOL TABLE (as described by Inglese J, Shamu CE and Guy RK. 2007)
SEQUENCE No. (e.g., 1, 2, 3, etc.); […] (e.g., Cells, Incubation, Reagent, etc.); VALUE; DESCRIPTION.
1; Enzyme; 2 uL; 1,536-well solid-bottom, black plate (Greiner Bio One).
2; Compounds; 20 nL; Echo 655 acoustic dispenser (Beckman Coulter).
3; Incubation; 15 min; room temperature in the dark.
4: Reagent; 2 uL; pERTKR-AMC.
5; Detection; Fluorescence; time 0, Viewlux microplate reader (PerkinElmer) 355 nm excitation, 460 nm emission
6; Incubation; 15 min; room temperature
7; Detection; Fluorescence; time 15; ViewLux microplate reader (PerkinElmer), 355 nm excitation, 460 nm emission.
NOTES (numbers refer to sequence numbers above).
1. Two micro-liter of furin enzyme solution (40 nM final concentration) in assay buffer (20 mM Tris-HCl pH 8.0, 150 mM NaCl, with 0.01% Tween 20) were dispensed into a 1,536-well solid-bottom black plate (Greiner Bio One) using the Kalypsys Pintool Station.
2. Twenty nano-liter of compounds, positive control Aprotinin (50 uM final concentration), or neutral control DMSO were transferred to the assay plates. Compounds in counterscreen assays were tested at 11 concentrations, 1:3 dilution points from 25 uM to 0.42 nM.
3. The assay plates were incubated in the dark for 15 min.
4. After incubation, 2 uL of 0.625 uM pERTKR-AMC substrate in assay buffer for the Furin assay was added using the Kalypsys Pintool Station.
5-7. Plates were immediately read at time 0 then covered with stainless steel gasket lids and incubated for 15 min at room temperature in the dark. Fluorescence intensity in the assay plates were again read after incubation using the ViewLux imager equipped with AMC fluorescence optics. The change in fluorescence intensity over the 15-min reaction period was normalized against DMSO and inhibitor controls as described below.
Inglese J, Shamu CE and Guy RK, Reporting data from high throughput screening of small molecule libraries, Nature Chemical Biology, 2007, 3(8): 438-441. doi.org/10.1038/nchembio0807-438.
For `CC(=O)N[C@@H](C(=O)O[C@H]1CCC(C)(C)[C@@H]2CCC3=C(COC3=O)[C@@]12C)C(C)C`, the “activity change, negative = inhibition” value was 10.1% [at 33.5 µM] (inactive).

In the case of `C[C@@H]1C[C@@H](O)[C@@]23CO[C@]2(CO)C[C@@H](O)CC3[C@@]12CC(c1ccoc1)OC2=O` (stereo partly drawn), the “activity change, negative = inhibition” value is -1.18% [at 33.5 µM] (inactive).

On to `Cc1c(S(=O)(=O)O)oc2c1C(=O)C(=O)c1c-2ccc2c1CCCC2(C)C`, for which the “activity change, negative = inhibition” value is -9.26% (inactive).

Turning to `C=CC(=O)c1ccc2ccccc2c1`, the “activity change, negative = inhibition” value was -7.94% (inactive).

`C=Cc1c(C)c2cc3nc(cc4[nH]c(cc5nc(cc1[nH]2)C(C)=C5CCC(=O)O)c(CCC(=O)OC)c4C)[C@@]1(C)C3=CC=C(C(=O)OC)[C@H]1C(=O)OC`: the “activity change, negative = inhibition” value is -5.53% (inactive).

Take `C[C@@H]1[C@H](O)[C@@H]2OC(=O)C3=C2[C@H](CCC3)[C@@]12C[C@@H](c1ccoc1)OC2=O`: the “activity change, negative = inhibition” value was -7.71% [at 33.5 µM] (inactive).

On to `CO[C@]1(NC(=O)CSC(F)F)C(=O)N2C(C(=O)O)=C(CSc3nnnn3CCO)CO[C@H]21`, for which the “activity change, negative = inhibition” value was -6.32% (inactive).

For the compound `CCOc1ccc(NC(=O)c2c(NC(=O)Cc3ccccc3)sc3c2CCC(C)C3)cc1` (stereo not drawn), the “activity change, negative = inhibition” value was 1.84% (inactive).

`CCC(C)C(=O)OC1C(C)C2(O)C(C=C(CO)CC3(O)C(=O)C(C)=CC32)C2C(C)(C)C12OC(=O)C(C)C` (stereo not drawn): the “activity change, negative = inhibition” value was 3.07% [at 17.3 µM] (inactive).

For the compound `N#CSc1cc(SC#N)c(N)nc1N`, the “activity change, negative = inhibition” value was -9.14% (inactive).

Regarding `Oc1ccc(OC2CCCCO2)cc1` (stereo not drawn), the “activity change, negative = inhibition” value was -5.57% (inactive).

Take `CCOc1ccc(NC(=O)c2c(NC(=O)Cc3ccccc3)sc3c2CCCCC3)cc1`: the “activity change, negative = inhibition” value was -2.03% (inactive).

As for `CCOc1ccc(N(Cc2ccccc2)C(=O)c2nc(S(C)(=O)=O)ncc2Cl)cc1`, the “activity change, negative = inhibition” value is -11.6% (inactive).

`CC1=C(/C=C/C(C)=C/C=C/C(C)=C/C=C/C=C(C)/C=C/C=C(C)/C=C/C2=C(C)CCCC2(C)C)C(C)(C)CCC1`: the “activity change, negative = inhibition” value was -4.84% (inactive).

As for `COC([CH2][Hg])CNC(=O)c1ccccc1OCC(=O)O` (stereo not drawn), the Potency is 2060 nM (active).

As for `CCc1ccccc1NC(=O)c1cnn(-c2ccc(F)cc2)c1C1CCNCC1`, the “activity change, negative = inhibition” value is 11.2% (inactive).

Regarding `O=C(O)c1cccc(-n2[nH]c(-c3ccccc3)cc2=O)c1`, the “activity change, negative = inhibition” value was -8.51% (inactive).

For `C[C@@H]1O[C@@H](O[C@@H]2[C@@H](O)[C@H](OCCc3ccc(O)c(O)c3)O[C@H](CO[C@@H]3O[C@H](CO)[C@@H](O)[C@H](O)[C@H]3O)[C@H]2OC(=O)/C=C/c2ccc(O)c(O)c2)[C@H](O)[C@H](O)[C@H]1O`, the “activity change, negative = inhibition” value is -11.8% (inactive).
